The record followed here is PubChem BioAssay (NCI).

About 83,000 compounds went through this panel and 20% of them were active in at least one assay; those are over-represented in the sample as a whole.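 Percent growth is the endpoint: 0 to 100 indicates growth inhibition (40 means 60% inhibition), 0 means no net growth, and negative values indicate cell death.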 Unmarked numbers belong to inactive results. Activity calls are given as the source filed them. The calls were made as follows: active = growth percent below 10; inactive = the rest.

Test systems include NCI-H23 lung; NCI-H226 lung; NCI-H322M lung; HOP-62 NSCLC; NCI-H460 lung; NCI-H522 lung; A549/ATCC NSCLC; 786-0 renal; COLO 205 colon; DU-145 prostate; K-562 leukemia; MALME-3M melanoma; MDA-MB-231 breast; RXF 393 renal; SF-268 CNS; SF-295 CNS; SF-539 CNS; UACC-257 melanoma; M14 melanoma; HCT-15 colon.
Holding throughout (assay): NCI-60 one-dose screen, 48 h (100 = growth as untreated, 0 = no growth, -100 = all killed)
Holding throughout (settings): 10 µM

On to `CCCCCCCCCCCCCCCCCCOCC(COCCOCC[N+]1(CCCCCC(=O)[O-])CCCC1)Oc1ncccn1` (stereo not given), for which the growth in the experiment with NCI-H23 lung is 46.5%; with NCI-H226 lung, 56%; with NCI-H322M lung, 101%; in the experiment with HOP-62 NSCLC it was 21.3%; in the experiment with NCI-H460 lung, 23.7%; with NCI-H522 lung, 12.9%. The growth in the experiment on A549/ATCC NSCLC was 51.2%; with 786-0 renal it was 52.8%; in the experiment with COLO 205 colon it was -17.2% (active); in the experiment on DU-145 prostate, 77.6%; in the experiment on K-562 leukemia it was 19.8%; with MALME-3M melanoma, 82.9%. The growth was 51.9% with MDA-MB-231 breast; 28.3% in the experiment on RXF 393 renal; 32.6% in the experiment with SF-268 CNS; 26.9% in the experiment on SF-295 CNS; 36.8% in the experiment with SF-539 CNS; 45.5% in the experiment with UACC-257 melanoma. Also, the growth in the experiment on M14 melanoma was 30%; in the experiment on HCT-15 colon, 56.3%.

Consider `CC[C@H](C)C(=O)O[C@H]1CCC=C2C=C[C@H](C)C(CCC3C[C@@H](O)CC(=O)O3)[C@H]21` (stereo not given in full), for which the growth was 64.4% with NCI-H23 lung; 76.8% in the experiment with NCI-H226 lung; 44.6% in the experiment on NCI-H322M lung; 87% in the experiment on HOP-62 NSCLC; 92.9% in the experiment with NCI-H460 lung; 23% in the experiment with NCI-H522 lung. In addition, the growth in the experiment with A549/ATCC NSCLC was 97.2%; with 786-0 renal it was 84.8%; in the experiment with COLO 205 colon, 89%; in the experiment with DU-145 prostate, 110%; with K-562 leukemia, 71.5%; in the experiment on MALME-3M melanoma it was 89.1%. For the same compound, the growth in the experiment with MDA-MB-231 breast was 2.32% (active); in the experiment with RXF 393 renal, 70.2%; in the experiment on SF-268 CNS, 33.8%; in the experiment on SF-295 CNS, 8.14% (active); with SF-539 CNS, 85.8%; in the experiment on UACC-257 melanoma it was 75.2%. Moreover, the growth was 61.7% with M14 melanoma and 55.8% in the experiment with HCT-15 colon.

For the compound `CN(C)CCN1C(=O)c2cccc3c(-c4ccc5ncn(C6CCCCC6)c5c4)ccc(c23)C1=O`, the growth was 30.5% with NCI-H23 lung; 25.1% in the experiment on NCI-H226 lung; 25.3% with NCI-H322M lung; 23.4% in the experiment on HOP-62 NSCLC; 1.4% (active) with NCI-H460 lung; 4.65% (active) in the experiment with NCI-H522 lung. Moreover, the growth with A549/ATCC NSCLC is 3.34% (active); in the experiment with 786-0 renal, 19.1%; with COLO 205 colon, 8.59% (active); in the experiment with DU-145 prostate, 27%; in the experiment on K-562 leukemia, 6.76% (active); in the experiment on MALME-3M melanoma, 30.8%. In addition, the growth in the experiment on MDA-MB-231 breast was 33.6%; in the experiment with RXF 393 renal it was 26.3%; in the experiment with SF-268 CNS, 35.8%; in the experiment on SF-295 CNS it was 23.1%; in the experiment on SF-539 CNS, 31.9%; in the experiment on UACC-257 melanoma it was 23.1%. Also, the growth in the experiment with M14 melanoma was 30.2%; with HCT-15 colon it was 12.5%.

As for `COc1cc(CNCCCCCCN2C(=O)c3cccc4cccc(c34)C2=O)ccc1O`, the growth was 84% in the experiment on NCI-H23 lung; 96.4% in the experiment on NCI-H226 lung; 67.3% in the experiment on NCI-H322M lung; 70.3% in the experiment on HOP-62 NSCLC; 78.1% in the experiment on NCI-H460 lung; 60.9% in the experiment with NCI-H522 lung. Also, the growth in the experiment on A549/ATCC NSCLC is 64.3%; with 786-0 renal, 58.3%; with COLO 205 colon it was 45.8%; with DU-145 prostate, 80.9%; in the experiment on K-562 leukemia, 35.3%; with MALME-3M melanoma, 36.3%. Also, the growth with MDA-MB-231 breast was 81.5%; in the experiment on RXF 393 renal it was 52%; with SF-268 CNS it was 88.7%; with SF-295 CNS it was 69%; with SF-539 CNS it was 85.3%; in the experiment on UACC-257 melanoma, 89.4%. Moreover, the growth with M14 melanoma is 78.2%; in the experiment with HCT-15 colon, 74.7%.

As to `CC(=O)n1c(-c2ccc(Cl)c(Cl)c2)cn(-c2ccc(Cl)cc2)c1=O`, the growth in the experiment on NCI-H23 lung was 27.5%; in the experiment with NCI-H226 lung, 76.2%; in the experiment on NCI-H322M lung, 69%; in the experiment with HOP-62 NSCLC, -29.1% (active); in the experiment with NCI-H460 lung it was 3.52% (active); in the experiment on NCI-H522 lung, 36.7%. For the same compound, the growth with A549/ATCC NSCLC was -10.1% (active); in the experiment with 786-0 renal it was 2.32% (active); in the experiment on COLO 205 colon, -19.2% (active); in the experiment on DU-145 prostate it was 0.358% (active); in the experiment on K-562 leukemia it was -35% (active); with MALME-3M melanoma, 26.6%. Further, the growth in the experiment with MDA-MB-231 breast is 33.3%; in the experiment with RXF 393 renal it was -31.2% (active); in the experiment on SF-268 CNS, -32.7% (active); with SF-295 CNS, 1.9% (active); in the experiment with SF-539 CNS, -33.2% (active); with UACC-257 melanoma, 57.5%. Further, the growth with M14 melanoma is 34%; with HCT-15 colon it was 59%.

On to `O=C1/C(=C\c2ccc(F)cc2)CN(C(=O)c2ccccc2)C/C1=C\c1ccc(F)cc1`, for which the growth was 61.8% with NCI-H23 lung; 36.6% with NCI-H226 lung; 73.6% in the experiment on NCI-H322M lung; 53.3% with HOP-62 NSCLC; 58% in the experiment on NCI-H460 lung; -8.75% (active) with NCI-H522 lung. The growth is 49.2% in the experiment with A549/ATCC NSCLC; 33.6% in the experiment with 786-0 renal; 50.9% with COLO 205 colon; 31.7% with DU-145 prostate; 4.01% (active) in the experiment on K-562 leukemia; 8.3% (active) in the experiment on MALME-3M melanoma. Further, the growth in the experiment with MDA-MB-231 breast was -25.9% (active); in the experiment with RXF 393 renal it was 26.6%; with SF-268 CNS, 26%; with SF-295 CNS, -3.21% (active); with SF-539 CNS, 69.2%; in the experiment on UACC-257 melanoma, 36.5%. Further, the values for the growth in the experiment with M14 melanoma and with HCT-15 colon were 4.22% (active) and 1.64% (active), respectively.

Turning to `CC1(C)OC2=C(CC1Br)C(=O)C(=O)c1ccccc12` (stereo not given), the growth is -64.3% (active) in the experiment with NCI-H23 lung; -6.31% (active) with NCI-H226 lung; 27.1% in the experiment on NCI-H322M lung; -88.1% (active) with HOP-62 NSCLC; 3.62% (active) in the experiment with NCI-H460 lung; -67.6% (active) in the experiment with NCI-H522 lung. Moreover, the growth in the experiment on A549/ATCC NSCLC is -39.9% (active); in the experiment with 786-0 renal, -40.4% (active); in the experiment with COLO 205 colon it was -87.8% (active); in the experiment with DU-145 prostate, -95.1% (active); in the experiment on K-562 leukemia, -5.94% (active); in the experiment on MALME-3M melanoma it was -90.9% (active). The growth in the experiment with MDA-MB-231 breast is -25.1% (active); with RXF 393 renal, -97.9% (active); in the experiment with SF-268 CNS, -87.6% (active); with SF-295 CNS, -84.5% (active); with SF-539 CNS, -82% (active); in the experiment on UACC-257 melanoma, -89.3% (active). In addition, the growth in the experiment on M14 melanoma is -91.2% (active); in the experiment on HCT-15 colon it was -58.5% (active).

Consider `O=C(N/N=C\c1cc(Cl)ccc1[N+](=O)[O-])c1ccco1`, for which the growth in the experiment with NCI-H23 lung was 98.2%; in the experiment on NCI-H226 lung it was 105%; in the experiment on NCI-H322M lung, 126%; in the experiment on HOP-62 NSCLC it was 110%; in the experiment with NCI-H460 lung it was 101%; in the experiment with NCI-H522 lung, 97.2%. In addition, the growth is 90.7% in the experiment on A549/ATCC NSCLC; 95.6% in the experiment on 786-0 renal; 139% with COLO 205 colon; 108% in the experiment with DU-145 prostate; 102% in the experiment with K-562 leukemia; 125% in the experiment with MALME-3M melanoma. The growth was 95% in the experiment on MDA-MB-231 breast; 115% in the experiment on RXF 393 renal; 99.3% in the experiment on SF-268 CNS; 108% in the experiment with SF-295 CNS; 92.4% in the experiment on SF-539 CNS; 95% with UACC-257 melanoma. Moreover, the growth is 108% in the experiment on M14 melanoma and 97% in the experiment on HCT-15 colon.
